Screening results deposited in PubChem by Zoeller Lab, School of Medicine, Boston University.
The entries come from a sample that favours hits as a whole.
PL biosyn Enam: blocks phospholipid synthesis in CHO cells, Enamine compounds | ZR-82 CHO cells, pyrene fatty acid UV survival, CellTiter Blue; peroxisome-deficient CHO-K1 mutant line; plus DGAT-1, DGAT-2 and ACAT inhibitors | calls only at 10 µM | actives 0.4% (n = 20,000);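 active = cell survival signal 2 SD away from solvent-only control wells, confirmed on one or two retests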;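 note: 3 h compound exposure then viability read about one day after UV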
An asterisk follows results filed as active; i = inactive; + = active, no number.

SMILES	PL biosyn Enam
CCOC(=O)c1c(N)sc(C)c1CC(C)CC (stereo not drawn)	i
CN1/C(=C\C=N\N=C2c3ccccc3-c3ccccc32)C(C)(C)c2ccccc21	+
CCN(CC)c1ccc2c(c1)OC(=O)N(c1ccc(Cl)c(Cl)c1)P2(=Nc1ccc([N+](=O)[O-])cc1)N(CC)CC (stereo not drawn)	i
CN(C)S(=O)(=O)N1CCN(c2ccc([N+](=O)[O-])c(NC3CC3)c2)CC1	i
O=[N+]([O-])c1ccc(N2CCNCC2)c(S(=O)(=O)N2CCOCC2)c1	i
CN=c1scc(-c2cc3ccccc3o2)n1/N=C/c1cccc(C(F)(F)F)c1	i
CC(C)(C)C(=O)N=c1c2c3c(sc2nc2n1CCCCC2)CCCC3	i
CC(C)(C)N/N=C/c1cc(Br)c(O)c(Br)c1	i
Cc1nn(-c2ccccc2)c(N)c1N=Nc1ccccc1OC(F)F	+
Clc1ccccc1NN=C1c2ccccc2-c2ccccc21	i
O=C(Cn1cc([N+](=O)[O-])ccc1=O)NCC1CCCCC1	i
O=C1OC(C23CC4CC(CC(C4)C2)C3)=N/C1=C\c1ccc(Cl)c(Cl)c1	i
O=[N+]([O-])c1ccc(N=Nc2ccc(NCC(F)(F)C(F)F)cc2)c(Cl)c1	+
O=[N+]([O-])c1cccc(-n2nncc2C23CC4CC(CC(C4)C2)C3)c1	i
C/C(=N\Nc1ncnc2sc(C)c(C)c12)c1ccc(Cl)s1	+
FC(F)(F)c1ccc(C2C=C(c3ccc(Cl)cc3)Nc3ncnn32)cc1 (stereo not drawn)	i
CN1/C(=C\C=Nc2ccc(I)cc2)C(C)(C)c2ccccc21	i
